LDHA inh = blocks human lactate dehydrogenase A | P00338 | purified LDHA, NADH/diaphorase-resazurin fluorescence; active compounds read low | activity change, % (values are at about 110 or 230 µM) | actives 0.15% (n = 480,000); in the data active = activity change below about -30%; inconclusive = mostly about -25% to -30%;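 also: plate controls were DMSO wells for no effect and wells without enzyme for full effect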
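Remaining NADH was detected by diaphorase (0.133 mg/mL) converting 37 µM resazurin to fluorescent resorufin, read at 0 and 20 minutes. The preceding 5-minute room-temperature reaction used 2 nM LDHA, 0.2 mM sodium pyruvate and 0.06 mM NADH at pH 7.4.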
ClpP mod = qHTS Assay for Activators of ClpP. Potency, µM (highest dose often 57.5 µM), without a hit: at the top dose activity change, negative = active. purified B. subtilis ClpP, FRET peptide cleavage, 20 min. AID 651965, 2013. ATP-dependent Clp protease proteolytic subunit (Bacillus subtilis (strain 168)), P80244. actives 1.9% (n = 340,000); active = well fitted falling curve with a large enough effect; inconclusive = small, poorly fitted or top-dose-only effect; inactive = no such curve, though single readings can be large or run the other way; also: potency is read from the fitted curve at half-maximal effect; the source files actives as falling curves though it sought activators and does not explain the sign; nearly all actives have a fitted effect of over 65% in size
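Buffer: 100 mM Tris/HCl pH8, 100 mM KCl, 0.05% low protease BSA, 2.5% glycerol, 0.01% Tween-20. ClpP 10 microg/mL final; 20 min RT; delta FRET normalized to ADEP and DMSO controls.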
ALOX12 inh = blocks human arachidonate 12S-lipoxygenase. P18054. purified 12hLO, xylenol orange hydroperoxide absorbance. Potency, µM (titrated, usually from 108 µM), inactives show at the highest dose activity change, negative = inhibition, usual class: inhibitors. actives 1.1% (n = 580,000). AID 1671190; active = well fitted inhibition curve with a large enough effect; inconclusive = small, poorly fitted or top-dose-only effect, or another doubt; inactive = no such curve, though single readings can be large or run the other way; also: potency is read from the fitted curve at half-maximal effect; % is scaled to controls: 0 for no effect and ±100 for the full control effect
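Purified human 12hLO (150 nM final) in 25 mM Hepes, 0.01% Triton X-100, pH 7.0 was preincubated 15 min at room temperature with compound. Then 40 uM arachidonic acid was added, 30 min. Hydroperoxide was read by Fe-XO absorbance ratio 573/405 nm.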
hERG WT inh = blocks the wildtype human KCNH2 potassium channel; Q12809; U2OS, BacMam KCNH2, thallium flux FluxOr; active compounds read low; activity change, % at 1.84 µM; actives 0.37% (n = 340,000);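 active = maximum activity change below -70%; inconclusive = maximum activity change between -70% and -50%; inactive = maximum activity change above -50%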; also: % is scaled to controls: 0 for no effect and ±100 for the full control effect
Target sequence (Q12809 whole entry, looked up): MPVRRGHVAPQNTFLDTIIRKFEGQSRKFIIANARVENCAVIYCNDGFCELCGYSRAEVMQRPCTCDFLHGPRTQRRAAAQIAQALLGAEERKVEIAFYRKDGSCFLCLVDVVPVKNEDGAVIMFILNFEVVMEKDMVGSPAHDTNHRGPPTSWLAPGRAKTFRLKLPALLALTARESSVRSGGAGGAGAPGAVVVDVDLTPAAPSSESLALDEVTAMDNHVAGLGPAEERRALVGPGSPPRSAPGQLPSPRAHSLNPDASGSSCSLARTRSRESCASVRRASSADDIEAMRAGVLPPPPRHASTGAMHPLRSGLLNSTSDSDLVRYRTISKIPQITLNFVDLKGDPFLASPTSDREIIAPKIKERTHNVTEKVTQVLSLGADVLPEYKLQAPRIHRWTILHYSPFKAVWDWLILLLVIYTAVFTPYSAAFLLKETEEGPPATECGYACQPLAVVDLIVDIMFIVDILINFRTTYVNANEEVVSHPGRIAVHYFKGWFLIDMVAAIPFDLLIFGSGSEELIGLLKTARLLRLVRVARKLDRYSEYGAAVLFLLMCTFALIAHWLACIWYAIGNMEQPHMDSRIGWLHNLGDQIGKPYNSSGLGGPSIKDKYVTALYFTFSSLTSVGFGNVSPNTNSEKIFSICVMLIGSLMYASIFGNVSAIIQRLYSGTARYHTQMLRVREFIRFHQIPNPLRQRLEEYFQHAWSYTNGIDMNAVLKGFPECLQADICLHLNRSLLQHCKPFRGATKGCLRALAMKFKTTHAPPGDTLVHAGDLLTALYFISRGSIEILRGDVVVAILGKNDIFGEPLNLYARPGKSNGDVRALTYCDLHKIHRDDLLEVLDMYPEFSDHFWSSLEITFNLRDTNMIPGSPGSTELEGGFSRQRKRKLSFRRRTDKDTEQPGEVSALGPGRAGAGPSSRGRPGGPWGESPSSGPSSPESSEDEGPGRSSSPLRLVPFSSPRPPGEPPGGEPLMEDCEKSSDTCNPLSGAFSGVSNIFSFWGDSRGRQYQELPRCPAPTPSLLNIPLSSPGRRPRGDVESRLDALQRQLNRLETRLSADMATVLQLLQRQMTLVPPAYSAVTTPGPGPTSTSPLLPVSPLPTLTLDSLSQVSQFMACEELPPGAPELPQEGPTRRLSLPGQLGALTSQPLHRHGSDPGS
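U2OS cells transduced with wild-type KCNH2 virus are loaded with FluxOr dye for 45 min, and thallium flux is measured in kinetic reads before and after stimulation buffer. Rate constants are normalized to DMSO controls.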
KCNH2 3.1 block = KCNH2 3.1 (human) potassium channel inhibition. U2OS KCNH2 3.1, thallium flux FluxOr; active compounds read low. activity change, % (tested at about 1.8 µM). actives 0.95% (n = 340,000);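 active = maximum activity change below -70%; inconclusive = maximum activity change from -70% to -50%; inactive = maximum activity change above -50%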;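 also: thallium influx rate constant from kinetic fluorescence after stimulation buffer; % is scaled to controls: 0 for no effect and ±100 for the full control effect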
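We transduce U2OS cells with the mutant 3.1 virus, culture them overnight, load FluxOr with Red40 quencher for 45 min, then add stimulation buffer and read kinetically for 2 min to derive a normalized rate constant.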
BCR signal inh = inhibitors of chronic active B-cell receptor signaling; Potency, µM (top dose mostly 46.1 µM), for the others: at the highest dose activity change, negative = inhibition, most hits filed as inhibitors; actives 0.05% (n = 340,000); ABC-DLBCL IkBa-CBG/CBR reporter, luminescence ratio, 4 h; active = well fitted inhibition curve with a large enough effect in the signal ratio, with a control signal flat, not every such curve was filed as active; inconclusive = small, poorly fitted or top-dose-only effect, or effect the other way, or a change in a side signal; the % refers to the signal ratio;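 also: potency is read from the fitted curve at half-maximal effect; plate controls were basal doxycycline-induced cells for no effect and cells given 10 µM MG132 for full effect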
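TMD8 ABC-DLBCL cells carrying doxycycline-inducible green luciferase fused to IkappaBalpha plus unfused red luciferase were exposed to compounds (up to 46 uM) for 4 hrs at 37C. Activity came from the overlap-corrected green/red luminescence ratio.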
* = called active by the depositor; ? = inconclusive; · = no result given; [ ] = dose if it differs, or a comment. An excerpt weighted towards active compounds, which were near 3% of everything screened.

SMILES | LDHA inh | ClpP mod | ALOX12 inh | hERG WT inh | KCNH2 3.1 block | BCR signal inh
CCc1c(C)sc(NC(=O)CCl)c1C#N | -18 | · | ? | · | · | ·
CC(=O)C1=C(C)N(Cc2ccc(F)cc2)C(=S)NC1c1cccc(Cl)c1 (stereo not drawn) | · | · | 45µM* | · | · | ·
CC(=C1SC(=S)NC1=O)c1ccc(Cl)c(O)c1 | · | · | 28µM* | · | · | ·
CCOC(=O)C1=C(O)/C(=C\c2cc(C)n(-c3ccc(F)cc3)c2C)N=C1C | 3 | · | 35µM* | 0 | 4 | ?
CCOc1ccc(NC(=O)c2ccc3c(c2)NC(=O)CS3)cc1OC | 5 | · | ? | · | · | ·
Cn1cccc1C(=O)N1CCCCCCNC(=O)CC1 | · | · | 37% | · | · | ·
CN(C)[S+](=O)([O-])c1ccc2c(c1)OCCN(Cc1ccccn1)C2 | · | · | 22%[176 µM] | · | · | ·
CCOC(=O)Nc1ccc(NS(=O)(=O)c2ccc(C)cc2Cl)cc1 | 1 | · | 32µM* | · | · | ·
COc1cccc2c(=O)c(C(=O)O)c[nH]c12 | 15 | 22µM* | -16% | -9 | 5 | ?
COCc1ccc(C(=O)N(C)CC2CCCN(CCc3ccc(Cl)cc3)C2)o1 (stereo not drawn) | 0 | 1% | 69% | -2 | -74* | 1%
CC(C)NCC(O)Cn1c2c(c3ccccc31)CCc1c-2cnn1-c1ccccc1 (stereo not drawn) | -1 | 8.9µM* | 4% | -1 | 1 | 14%
O=C(Nc1cccc2ccccc12)N1CCOCC1 | 20 | 25µM* | -25% | 10 | 1 | ?
CC(=O)Nc1ccc(S(=O)(=O)NNC(=O)c2cc3c4ccccc4n(C)c3s2)cc1 | 3 | 28µM* | 0% | -3 | 16 | ?
Cc1ccc(/C=C/C(=O)Nc2ccc(Oc3ccccc3)cc2)o1 | -3 | -1% | 16µM* | -3 | -15 | ?
CCC(Cc1ccccc1)NC(=O)Cn1nc(C)n2c(cc3occc32)c1=O (stereo not drawn) | -18 | -2% | ? | · | · | ·
CSc1ncc(Cl)c(C(=O)Nc2ccc(S(=O)(=O)N3CCCCC3C)cc2)n1 (stereo not drawn) | 0 | · | 1% | · | · | ·
CC(=O)Nc1sc(/C(C#N)=C\c2cccc(Cl)c2)nc1-c1ccc(C)cc1 | 2 | 1% | -9% | -46 | -70* | -2%
COc1ccc(-c2nc(Cn3c(-c4cccc(Cl)c4)nc(C)c(CCO)c3=O)c(C)o2)cc1 | · | · | -8% | · | · | ·
O=C(O)c1ccc(C[n+]2c(-c3ccccc3)csc2Nc2ccccc2)cc1 | -9 | -2% | ? | -4 | -2 | 11%
CCOC(=O)c1cccc(NC(=O)CCc2nc3c(C)nn(-c4ccc(C)cc4)c3n(CC)c2=O)c1 | 3 | · | 2% | · | · | ·
COc1ccc(OCC(=O)NC2CCCN(Cc3ccc(Cl)cc3)C2)cc1 (stereo not drawn) | 1 | 0% | 16µM* | 25 | -27 | -5%
Brc1ccc2c(c1)OCCOCCOc1cc(Br)ccc1OCCOCCOCCO2 | 0 | -1% | · | -88* | -96* | -11%
Cc1cccc(OCCOCCSc2ncccn2)c1 | -4 | -1% | 2% | 5 | 4 | ?
Clc1cccc(Cl)c1CNc1n[nH]c(-c2ccco2)n1 | 2 | · | -8% | · | · | ·
CCc1nnc(NS(=O)(=O)c2ccc(NC(=S)NC(=O)/C=C/c3ccc(F)cc3)cc2)s1 | -19 | -2% | 10µM* | 36 | 0 | -3%
Cc1cccc(-c2nc(C#N)c(NCCCN(C)C)o2)c1 | 6 | · | ? | · | · | ·
Cc1cccc(C)c1NC(=O)CN(C)C(=O)c1cc(S(=O)(=O)N(C)C)ccc1N1CCCC1 | -3 | -23% | -42% | -16 | -7 | 7%
CCOc1cc(CNc2ccc(N3CCOCC3)cc2)cc(Br)c1OCC | 2 | 2% | 32µM* | -4 | -9 | -7%

High-throughput results (PubChem BioAssay)
